# CD40 NFkB inh: inhibitors of CD40-induced NF-kB signaling, primary screen, BL2 cells, luciferase reporter, single point | CD40L-induced, 4 h | inhibition, % at 10 µM | 0.94% of 83,000 active | AID 1053188, 2014;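 active = mean inhibition of at least 50% with a set share of replicates also reaching that level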;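 note: 0% = neutral control wells and 100% = IKK inhibitor VII at 50 µM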
# The depositor's hits bear a star; + = active, no number; [ ] = dose if it differs, or a comment. This is one part of a sample in which hits are shown more often than they occur.
SMILES,CD40 NFkB inh
C/C=C/c1ccc([C@H]2[C@@H](CNC(=O)c3ccncc3)N(C(=O)CC)[C@H]2CO)cc1,5
C[C@@H]1CN([C@H](C)CO)C(=O)CCCn2cc(nn2)CO[C@@H]1CN(C)Cc1ccccc1C(F)(F)F,4[25 µM]
COc1ccc2c3c(n(C)c2c1)[C@H](CO)N(Cc1cc(F)ccc1F)CC31CN(C(=O)C2CC2)C1,-3[25 µM]
Cc1ccc(/C=C/c2nc3ccccc3s2)s1,75*
Cc1cccc(-c2ccc(C3[C@@H]4CN(C(=O)Nc5ccccc5)C[C@H]3N4)cc2)c1 (some centres not stated),0
C[C@@H]1CN([C@@H](C)CO)C(=O)c2cc(NC(=O)Nc3ccc(C(F)(F)F)cc3)ccc2O[C@@H](C)CCCCO[C@H]1CN(C)CC1CCCCC1,5[25 µM]
O=C(CS(=O)(=O)c1ccc(F)cc1)N1CCN(c2ccccc2)CC1,-22
N#C[C@@H]1[C@H](c2ccc(C#CC3CCCC3)cc2)[C@H](CO)N1C(=O)Nc1ccc(F)cc1,0
N#Cc1ccc(-c2ccc3c(c2)[C@@H]2[C@@H](CCN2C(=O)C2CCC2)[C@H](CO)N3)cc1,13
Cc1cc(C(=O)COC(=O)c2ccccc2O)c(C)n1Cc1cccs1,108*
COc1ccc(C(=O)/C=C/C(=O)N(CC(=O)NC2CCCCC2)Cc2ccc(F)cc2)c(O)c1,38*
CC1CN(Cc2ccccc2)C(=O)N(c2ccccc2)C1=O (configuration not stated),-3
Cc1cc(C(=O)CSc2nnc(N)s2)c(C)n1Cc1ccco1,-25
COc1ccc(S(=O)(=O)Nc2ccc3c(c2)C(=O)N([C@H](C)CO)C[C@@H](C)[C@H](CN(C)Cc2ccc(C(F)(F)F)cc2)OCCCC[C@H](C)O3)cc1,26[25 µM]
C[C@@H]1CN([C@@H](C)CO)C(=O)Cc2cc(NS(=O)(=O)c3ccc(F)cc3)ccc2O[C@H]1CN(C)Cc1ccc(C(F)(F)F)cc1,72*
CCCNC(=O)N1CC2(C1)CN(C(=O)Nc1ccc(F)cc1)[C@@H](CO)c1[nH]c3cc(OC)ccc3c12,-10[25 µM]
COc1cccc(CN(C)C(=O)C23CC4CC(CC(NC(C)=O)(C4)C2)C3)c1OC,5
Cc1cc(NC(=O)c2cc(-c3ccccc3)on2)no1,-49
O=C(NCc1ccncn1)[C@H]1[C@H](CO)[C@H]2Cn3c(ccc(-c4ccc(F)cc4)c3=O)[C@H]2N1CC1CC1,12[25 µM]
O=C(Nc1ccccn1)c1ccc(-c2ccccc2)cc1,113*
CCCNC(=O)[C@@H]1[C@@H](CO)[C@@H]2Cn3c(cccc3=O)[C@H]1N2Cc1cccc(Cl)c1,1[25 µM]
C[C@@H]1CN([C@@H](C)CO)C(=O)Cc2cc(NC(=O)CCCN(C)C)ccc2O[C@H]1CN(C)C,16[25 µM]
O=C(NC1CCCC1)c1cc2nc(-c3ccccc3)cc(-c3ccccc3)n2n1,9
CC(C)C#Cc1ccc([C@H]2[C@H](C#N)N(C(=O)c3ccccn3)[C@H]2CO)cc1,15[25 µM]
C[C@H]1CN([C@@H](C)CO)C(=O)c2ccccc2-c2ccccc2CO[C@@H]1CN(C)C(=O)Nc1ccc(F)cc1,-8
SMILES,CD40 NFkB inh
COc1cccc(-c2ccc(C3[C@@H]4CN(S(=O)(=O)c5ccccc5)C[C@H]3N4)cc2)c1 (some centres not stated),24
Cc1ccc(NC(=O)c2cc(-c3ccccc3)nn2-c2ccccc2)cc1,-3
Oc1ccc(Cc2ccccc2)c2cccnc12,83*
C/C=C/c1ccc2c(c1)[C@H]1[C@H](CCN1C(=O)C1CC1)[C@@H](CO)N2,-9
C[C@H](CO)N1C[C@H](C)[C@H](CN(C)Cc2ccc(C(=O)Nc3ccccc3N)cc2)Oc2c(NS(=O)(=O)c3ccc(Cl)cc3)cccc2C1=O,-33[25 µM]
C[C@@H]1CCCCO[C@@H](CN(C)Cc2ccc(C(F)(F)F)cc2)[C@H](C)CN([C@H](C)CO)C(=O)c2cc(NC(=O)Nc3cccc4ccccc34)ccc2O1,29[25 µM]
C[C@H]1CN(C)C(=O)c2cc(N)ccc2O[C@@H]1CN(C)C,7
CC1CC(C)C(=NNC(N)=O)C(C(O)CC2CCC(=O)NC2=O)C1 (configuration not stated),56*
O=S(=O)(CCS(=O)(=O)c1ccccc1)c1ccccc1,2
CCCSc1ncnc2sc(C)c(C)c12,8
Cc1nn2c(-c3cccnc3)ccnc2c1-c1ccccc1,-67
O=C1C(=C(c2ccccc2)N2CCOCC2)Cc2ccccc21,89*
C/C=C/c1ccc([C@H]2[C@@H](CO)N(C(=O)Cc3cccnc3)[C@H]2CNC(C)=O)cc1,1
CC(=O)Cn1ncc(Br)c(Br)c1=O,99*
O=C(Cn1cnc2ccccc2c1=O)c1ccc2c(c1)OCCO2,-58
C[C@H](CO)N1C[C@H](C)[C@@H](CN(C)C(=O)Nc2cccc(C(F)(F)F)c2)OCc2ccccc2-c2c(n(C)c3ccccc23)C1=O,46[25 µM]
CN1C(=O)c2cc(NC(=O)c3ccc4c(c3)OCO4)ccc2OC[C@H]2O[C@H](CC(=O)O)CC[C@H]21,10[25 µM]
CO[C@@H](CN(C)S(=O)(=O)c1ccc(Cl)cc1)[C@@H](C)CN(Cc1ccccc1Cl)[C@H](C)CO,2
O=C(c1ccc(-c2nc3ccccc3s2)s1)N1CCOCC1,88*
O=C(O)c1ccc([N+](=O)[O-])cc1,6
O=C(Cc1cccnc1)N1CC(=O)N2[C@H](C1)[C@H](c1ccc(/C=C/c3ccccc3)cc1)[C@@H]2CO,9[25 µM]
C[C@H](CO)N1C[C@H](C)[C@H](CN(C)S(=O)(=O)c2ccc(F)cc2)Oc2ccc(NC(=O)c3ccncc3)cc2C1=O,-5
CC(C)NC(=O)N(C)C[C@H]1Oc2ccc(NC(=O)Cc3ccccc3)cc2CC(=O)N([C@H](C)CO)C[C@@H]1C,-1[25 µM]
O=C(CCN1CCCCC1)NCC[C@@H]1CC[C@@H](NC(=O)C2CCCCC2)[C@H](CO)O1,-4
COc1ccc(NC(=O)N(C)C[C@H]2OCc3ccccc3-c3ccccc3C(=O)N([C@@H](C)CO)C[C@@H]2C)cc1,-13
SMILES,CD40 NFkB inh
N#C[C@H]1N[C@@H](CO)[C@@H]1c1ccc(C#Cc2ccccc2F)cc1,+[25 µM]
CNC[C@H]1Oc2ncccc2C(=O)N(C)C[C@H]1C,1
CCCCNC(=O)C1(C)CCN1C(=O)c1ccccc1Br (configuration not stated),9
CC(C)C#Cc1ccc([C@@H]2[C@@H](CO)N3C(=O)CN(S(=O)(=O)c4ccccc4)C[C@H]23)cc1,8[25 µM]
O=C(c1ccccc1)N1CCN(C(=O)N2CCOCC2)CC1,8
CCc1cnc(N2[C@H](C#N)[C@H](c3ccc(C#Cc4ccccc4F)cc3)[C@H]2CO)s1,73*[25 µM]
COc1cccc(C#Cc2ccc([C@H]3[C@H](C#N)N(C(=O)C4CCCC4)[C@H]3CO)cc2)c1,-35
C[C@@H]1CCCCO[C@@H](CN(C)CC2CCCCC2)[C@H](C)CN([C@@H](C)CO)C(=O)c2cc(NC(=O)CCCCCC(=O)Nc3ccccc3N)ccc2O1,-40
COc1ccc(CNC(=O)c2noc3c2CCCCC3)cc1,-55

# Source: PubChem BioAssay
